Columns and labels:
Experiment in all cases: PBM; 200 nM protein, PBS
Details in all cases: dsDNA, one strand shown
HOXA2 [1] = biological target: HOXA2 (Homo sapiens, UniProt O43364 129-215, R185T)
HOXA2 [2] = biological target: HOXA2 (Homo sapiens, UniProt O43364 129-215, R185K)
HOXA2 [3] = biological target: HOXA2 (Homo sapiens, UniProt O43364 129-215, Y150S)
HOXA2 [4] = biological target: HOXA2 (Homo sapiens, UniProt O43364 129-215)
VAX1 [5] = biological target: VAX1 (Homo sapiens, UniProt Q5SQQ9 86-172)
Sequence of VAX1 (Homo sapiens, UniProt Q5SQQ9 86-172) (Q5SQQ9 86-172): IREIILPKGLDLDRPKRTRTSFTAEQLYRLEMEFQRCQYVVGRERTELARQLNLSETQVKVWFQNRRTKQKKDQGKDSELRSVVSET

VAX1 [6] = biological target: VAX1 (Homo sapiens, UniProt Q5SQQ9 86-172, T142I)
Sequence of VAX1 (Homo sapiens, UniProt Q5SQQ9 86-172, T142I) (Q5SQQ9 86-172 T142I): as the sequence (Q5SQQ9 86-172) above, with T57I counted along it

VAX1 [7] = biological target: VAX1 (Homo sapiens, UniProt Q5SQQ9 86-172, K157R)
Sequence of VAX1 (Homo sapiens, UniProt Q5SQQ9 86-172, K157R) (Q5SQQ9 86-172 K157R): as the sequence (Q5SQQ9 86-172) above, with K72R counted along it

Sequence of HOXA2 (Homo sapiens, UniProt O43364 129-215) (O43364 129-215): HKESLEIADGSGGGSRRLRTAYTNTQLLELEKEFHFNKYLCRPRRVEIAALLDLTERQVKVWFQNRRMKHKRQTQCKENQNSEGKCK
Sequence of HOXA2 (Homo sapiens, UniProt O43364 129-215, R185K) (O43364 129-215 R185K): as the sequence (O43364 129-215) above, with R57K counted along it
Sequence of HOXA2 (Homo sapiens, UniProt O43364 129-215, R185T) (O43364 129-215 R185T): as the sequence (O43364 129-215) above, with R57T counted along it
Sequence of HOXA2 (Homo sapiens, UniProt O43364 129-215, Y150S) (O43364 129-215 Y150S): as the sequence (O43364 129-215) above, with Y22S counted along it

Row | Sequence | binding signal (HOXA2 [1]) | binding signal (HOXA2 [2]) | binding signal (HOXA2 [3]) | binding signal (HOXA2 [4]) | binding signal (VAX1 [5]) | binding signal (VAX1 [6]) | binding signal (VAX1 [7])
1 | ACACTAAT | 11.5 upbm affinity estimate (log intensity, higher = more binding, comparable within an allelic series) | 12.6 upbm affinity estimate (log intensity, higher = more binding, comparable within an allelic series) | 10.9 upbm affinity estimate (log intensity, higher = more binding, comparable within an allelic series) | 11.3 upbm affinity estimate (log intensity, higher = more binding, comparable within an allelic series) | – | – | –
2 | AGAGCCCC | 7.28 upbm affinity estimate (log intensity, higher = more binding, comparable within an allelic series) | 10.2 upbm affinity estimate (log intensity, higher = more binding, comparable within an allelic series) | 10.3 upbm affinity estimate (log intensity, higher = more binding, comparable within an allelic series) | 7.25 upbm affinity estimate (log intensity, higher = more binding, comparable within an allelic series) | – | – | –
3 | AGAATTAT | 9.79 upbm affinity estimate (log intensity, higher = more binding, comparable within an allelic series) | 11.6 upbm affinity estimate (log intensity, higher = more binding, comparable within an allelic series) | 10.7 upbm affinity estimate (log intensity, higher = more binding, comparable within an allelic series) | 9.68 upbm affinity estimate (log intensity, higher = more binding, comparable within an allelic series) | – | – | –
4 | CTCATTAC | 12.5 upbm affinity estimate (log intensity, higher = more binding, comparable within an allelic series) | 13.2 upbm affinity estimate (log intensity, higher = more binding, comparable within an allelic series) | 10.8 upbm affinity estimate (log intensity, higher = more binding, comparable within an allelic series) | 12.3 upbm affinity estimate (log intensity, higher = more binding, comparable within an allelic series) | 13 upbm affinity estimate (log intensity, higher = more binding, comparable within an allelic series) | 12.7 upbm affinity estimate (log intensity, higher = more binding, comparable within an allelic series) | 12.8 upbm affinity estimate (log intensity, higher = more binding, comparable within an allelic series)
5 | CCCCCGTC | 7.31 upbm affinity estimate (log intensity, higher = more binding, comparable within an allelic series) | 10.2 upbm affinity estimate (log intensity, higher = more binding, comparable within an allelic series) | 10.3 upbm affinity estimate (log intensity, higher = more binding, comparable within an allelic series) | 7.2 upbm affinity estimate (log intensity, higher = more binding, comparable within an allelic series) | – | – | –
6 | AACCTAAT | 10.5 upbm affinity estimate (log intensity, higher = more binding, comparable within an allelic series) | 12.1 upbm affinity estimate (log intensity, higher = more binding, comparable within an allelic series) | 10.6 upbm affinity estimate (log intensity, higher = more binding, comparable within an allelic series) | 10.3 upbm affinity estimate (log intensity, higher = more binding, comparable within an allelic series) | – | – | –
7 | CATTATGG | 10.5 upbm affinity estimate (log intensity, higher = more binding, comparable within an allelic series) | 12.3 upbm affinity estimate (log intensity, higher = more binding, comparable within an allelic series) | 10.7 upbm affinity estimate (log intensity, higher = more binding, comparable within an allelic series) | 10.9 upbm affinity estimate (log intensity, higher = more binding, comparable within an allelic series) | – | – | –
8 | CCACCCCC | 7.29 upbm affinity estimate (log intensity, higher = more binding, comparable within an allelic series) | 10.2 upbm affinity estimate (log intensity, higher = more binding, comparable within an allelic series) | 10.4 upbm affinity estimate (log intensity, higher = more binding, comparable within an allelic series) | 6.98 upbm affinity estimate (log intensity, higher = more binding, comparable within an allelic series) | – | – | –
9 | GGTAACGA | 9.98 upbm affinity estimate (log intensity, higher = more binding, comparable within an allelic series) | 12.2 upbm affinity estimate (log intensity, higher = more binding, comparable within an allelic series) | 10.8 upbm affinity estimate (log intensity, higher = more binding, comparable within an allelic series) | 10 upbm affinity estimate (log intensity, higher = more binding, comparable within an allelic series) | – | – | –
10 | TCATTAGA | 12.1 upbm affinity estimate (log intensity, higher = more binding, comparable within an allelic series) | 13 upbm affinity estimate (log intensity, higher = more binding, comparable within an allelic series) | 10.6 upbm affinity estimate (log intensity, higher = more binding, comparable within an allelic series) | 12.1 upbm affinity estimate (log intensity, higher = more binding, comparable within an allelic series) | 12.8 upbm affinity estimate (log intensity, higher = more binding, comparable within an allelic series) | 12.5 upbm affinity estimate (log intensity, higher = more binding, comparable within an allelic series) | 12.5 upbm affinity estimate (log intensity, higher = more binding, comparable within an allelic series)

Source: paper PMC11006913
